Data taken from the supplement of paper PMC7411054.
Structures can show the parent of a compound that is named as a salt. Values without a mark were called inactive.

test system: A549-TP53BP1-CLTA; assay: phenotypically active (imaging signature differs from DMSO and reproducible) at any of 0.3-9 uM (binary (1 = active, 0 = inactive)); higher = active; conditions: treatment time: 24 h
How it was run: (§1)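 The reporter lines, fifteen in total and built by gene editing in A549, HepG2 and WPMY1 cells, used BFP for segmentation alongside GFP and RFP/FusionRed markers. Each was treated at 0.3, 1, 3 or 9 µM for 24 h in four wells and then imaged live, with live-cell features normalised to solvent control wells. Deviation meant ≥3 of 4 wells beyond the 95th percentile of control Euclidean distances; reproducibility meant a median replicate Pearson correlation above the 95th percentile of non-replicates. Only conditions meeting both were scored as phenotypically active.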

| SMILES | phenotypically active |
| --- | --- |
| CC[C@@H](C(=O)[C@@H](C)[C@@H](O)[C@H](C)[C@@H]1O[C@@H]([C@@H](CC)C(=O)O)CC[C@@H]1C)[C@H]1O[C@]2(C=C[C@@H](O)[C@]3(CC[C@@](C)([C@H]4CC[C@](O)(CC)[C@H](C)O4)O3)O2)[C@H](C)C[C@@H]1C [Salinomycin Sodium] | 1 (active) |
| CC[C@@H](CO)NC(=O)[C@@H]1C=C2c3cccc4c3c(cn4C)C[C@H]2N(C)C1 [methysergide] | 0 |
| CN1C[C@H](C(=O)N[C@]2(C)O[C@@]3(O)[C@@H]4CCCN4C(=O)[C@H](Cc4ccccc4)N3C2=O)C=C2c3cccc4[nH]cc(c34)C[C@H]21 [ergotamine] | 1 (active) |
| C[C@H](CCC(=O)O)C[C@H](C)C[C@H](C)C(=O)/C=C(\O)[C@H](C)C[C@H](C)C/C=C/[C@@H](C)[C@@H](O)[C@@H](C)[C@@H](O)C[C@@H]1CC[C@@](C)([C@H]2CC[C@@](C)([C@@H](C)O)O2)O1 [Ionomycin free acid] | 0 |
| N#CC(C#N)=NNc1ccc(OC(F)(F)F)cc1 | 1 (active) |
| COC1=CC(C)=C[C@@H](C)[C@@H](O)[C@@H](C)CC(C)=CC=C[C@H](OC)[C@@H]([C@@H](C)[C@@H](O)[C@H](C)[C@@]2(O)C[C@@H](O)[C@H](C)[C@@H](C(C)C)O2)OC1=O [Bafilomycin A1] | 1 (active) |
| COc1cc([C@@H]2c3cc4c(cc3[C@H](O)[C@H]3COC(=O)[C@H]23)OCO4)cc(OC)c1OC [Podophyllotoxin] | 1 (active) |
| CC[C@]12C=CCN3CC[C@]4(C(=C(C(=O)OC)C1)Nc1ccccc14)[C@@H]32 [Tabersonine dichlorhydrate] | 0 |

test system: A549-TUBA1B-RELA; assay: as above; conditions: treatment time: 24 h
How it was run: as §1

| SMILES | phenotypically active |
| --- | --- |
| CC[C@H]1CN2CC[C@H]1C[C@@H]2[C@@H](O)c1ccnc2ccc(OC)cc12 [Hydroquinidine HCl] | 1 (active) |
| COc1cc2c(c(OC)c1OC)-c1ccc(O)c(=O)cc1[C@@H](N)CC2 [Trimethylcolchicinic acid] | 1 (active) |
| C[C@@]1(CO)[C@H](O)CC[C@@]2(C)[C@H]1CC[C@H]1C[C@@H]3C[C@@]12CC[C@]3(O)CO [Aphidicolin] | 1 (active) |
| COC(=O)[C@@]1(O)C[C@H]2O[C@]1(C)n1c3ccccc3c3c4c(c5c6ccccc6n2c5c31)C(=O)NC4 | 1 (active) |
| COc1ccc(N(C(=O)Oc2c(C)cccc2C)c2ccnc(Nc3ccc(N4CCN(C)CC4)cc3)n2)c(OC)c1 | 1 (active) |
| COc1ccc2c(c[n+](C)c3c4cc5c(cc4ccc23)OCO5)c1OC [Chelerythrine chloride] | 0 |
| CC[C@@H]1C=CC=CC[C@H](C)[C@@H](O)[C@](C)(O)C(=O)[C@H](C)[C@@H](O)[C@H](C)C(=O)[C@H](C)[C@@H](O)[C@H](C)C=CC(=O)O[C@H]2[C@@H](C)[C@@H](CC1)O[C@@]1(CC[C@@H](C)[C@@H](C[C@H](C)O)O1)[C@@H]2C [Oligomycin A] | 1 (active) |
| CC(C)[C@@]1(NC(=O)[C@@H]2C[C@@H]3c4cccc5[nH]cc(c45)C[C@H]3N(C)C2)O[C@@]2(O)[C@@H]3CCCN3C(=O)[C@H](Cc3ccccc3)N2C1=O [Dihydroergocristine mesylate] | 1 (active) |
| O=c1[nH]c2ccccc2n1C1CCN(CCCC(c2ccc(F)cc2)c2ccc(F)cc2)CC1 [pimozide] | 1 (active) |
| C[C@]12CC[C@H]3[C@@H](CC[C@]4(O)C[C@@H](O)CC[C@]34C=O)[C@@]1(O)CC[C@@H]2C1=CC(=O)OC1 [Strophanthidin] | 1 (active) |
| CN1CCC2=C[C@H](O)[C@H]3OC(=O)c4cc5c(cc4[C@H]3[C@@H]21)OCO5 [Hippeastrine hydrobromide] | 0 |
| C=C1[C@@H](O)C2C=CC[C@H](C)C(=O)[C@](C)(O)C=C[C@@H](OC(C)=O)[C@]23C(=O)N[C@H](Cc2ccccc2)[C@@H]3[C@@H]1C (stereo partly drawn) [Cytochalasin D] | 1 (active) |
| COc1ccc(C[C@H]2NC[C@H](O)[C@H]2OC(C)=O)cc1 [Anisomycin] | 1 (active) |
| C[C@@H]1CC[C@H]2[C@@H](C)C(=O)O[C@@H]3O[C@@]4(C)CC[C@@H]1[C@]32OO4 [Artemisinin] | 1 (active) |
| O=C1NC(=O)c2c1c1c3ccccc3n3c1c1c2c2ccccc2n1C1CCC3O1 | 1 (active) |
